NADH coupling: blocks coupling enzymes of NAD/NADH assays. coupled PK/LDH NADH assays, four targets. IC50, µM (top dose mostly 10 µM), for the others: at the highest dose inhibition. 65,000 tested, 0.02% active. AID 774;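 active = single-dose screening hits from any of four coupled enzyme assays that gave an IC50 when retested across doses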;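 note: the DPM-DC format reads NADH fluorescence rather than 340 nm absorbance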
Fluor 339 460: intrinsic fluorescence of library compounds, ex339/em460 – biochemical, MLSMR library, data from DPM-DC assay, artefact control, profiling panel; compound autofluorescence, ex339/em460 nm, NADH buffer; active compounds read high; 1 = no-compound wells, NADH background; fluorescence fold increase at 10 µM; 65,000 tested, 5.5% active; AID 709;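 active = at 10 µM, mean starting fluorescence two-fold or more over control wells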;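 note: signal is the first read of a kinetic run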
Spn DPM-DC inh: S. pneumoniae DPM-DC inhibition; calls only at 10 µM; 65,000 tested, 0.49% active; purified DPM-DC, PK/LDH coupled NADH fluorescence; AID 556;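 active = the 320 compounds with the highest percent inhibition in the single-dose primary screen, excluding strongly autofluorescent ones, cut at about 32% in these data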;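 note: kinetic rate of NADH fluorescence loss reporting ADP formed by the decarboxylase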
Spn PMK inh: inhibitors of Streptococcus pneumoniae phosphomevalonate kinase. purified PMK, PK/LDH-coupled NADH absorbance 340 nm. 65,000 tested, 0.49% active. inhibition, % at 10 µM. AID 539;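 active = top-ranked compounds by inhibition in the single 10 µM screen, taking a fixed number of the strongest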;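 note: 0% = full reaction with DMSO carrier and 100% = background rate without enzyme reaction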
A340 absorber: absorbance at 340 nm; fold change at 10 µM; compound absorbance at 340 nm, fold over control; AID 708; 65,000 tested, under 10 active;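 active = at 10 µM dose, initial 340 nm absorbance at least 2 fold that of control wells; inactive = change under 2 fold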;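 note: initial absorbance extrapolated from kinetic A340 decline of NADH oxidation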
Spn MK inh: S. pneumoniae mevalonate kinase inhibition; inhibition, % at 10 µM; 65,000 tested, 0.48% active; AID 555; purified MK, PK/LDH-coupled NADH absorbance 340 nm;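 active = ranked among the strongest by inhibition in the single 10 µM screen, a fixed top-ranked set picked for dose follow-up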
* hit, by the source's call; i = inactive; . = no result given; + = active, no number. Shown are actives, neighbours in structure and some others; about 6.5% of the full set was active somewhere.

SMILES	NADH coupling	Fluor 339 460	Spn DPM-DC inh	Spn PMK inh	A340 absorber	Spn MK inh
Cc1cc(=O)oc2c(C)c(OCC(=O)N(C)C)ccc12	3.0%	3.35*	.	0.0	1.1	5.0
COc1ccc(-c2ccc(-c3noc(-c4ccccc4OC)n3)c(OC)n2)cc1	1.0%	2.95*	.	4.0	1.06	7.0
Cc1ccc2nc(NC(=O)c3ccc(Cl)s3)sc2c1	3.0%	2.07*	.	5.0	1.1	1.0
Cn1c2ccccc2c2c(C(=O)NCC3CCCO3)cn(C3CCCC3)c(=O)c21 (stereo not drawn)	11.0%	2.12*	.	16.0	1.06	5.0
CC(C)OCCCn1c(=S)[nH]c2ccc(N3CCOCC3)cc2c1=O	15.0%	3.69*	i	15.0	1.04	5.0
CN(Cc1ccccc1)c1nc2c(c(=O)[nH]c(=O)n2C)n1C	7.0%	1.02	i	12.0	1	10.0
CC(C)OCCCn1c(=S)[nH]c2cc3c(cc2c1=O)OCO3	5.0%	1.03	i	9.0	1.07	6.0
CCCc1nc2oc3c(NCc4ccccn4)ncnc3c2c2c1COC(C)(C)C2	9.0%	2.66*	i	5.0	1.03	4.0
CCCn1cnc2c(c1=O)c1nc3ccccc3nc1n2Cc1ccccc1OC	3.0%	1.12	i	13.0	1.04	4.0
c1coc(-c2nnc(-c3cccs3)o2)c1	6.0%	3.35*	.	24.0	1	0.0
CCCc1nc(SCC(=O)c2ccc(OC)cc2)c2c(=O)n(C)c(=O)n(C)c2n1	6.0%	1.08	i	7.0	1.03	11.0
CCOC(=O)c1cc(-c2ccc3c(c2)OCCO3)nc2c1c(C)nn2CCC#N	6.0%	4.9*	.	11.0	1.05	0.0
O=C1CN(C(=O)CC2c3ccccc3-c3ccccc32)CC(=O)N1	3.0%	1.14	i	0.0	1.11	9.0
CCCOc1ccc(-c2nc(C#N)c(N3CCN(CC)CC3)o2)cc1	10.0%	3.35*	.	12.0	1.06	7.0
COc1ccc(OC)c(C2C3=C(CCCC3=O)Nc3nc4ccccc4n32)c1 (stereo not drawn)	7.0%	1.71	i	8.0	1.13	9.0
CCN1CCCC1CNC(=O)c1nn(-c2ccc(C)cc2)c(=O)c2c1c1ccccc1n2C (stereo not drawn)	8.0%	2.67*	i	7.0	1.02	2.0
COc1ccc(N(Cc2cc3ccccc3[nH]c2=O)C(=O)C2CCCO2)cc1 (stereo not drawn)	4.0%	1.26	i	0.0	1.04	12.0
COc1cc(S(=O)(=O)N2CCC(N3CCCCC3)CC2)ccc1-n1cnnn1	2.0%	1.06	i	19.0	1.02	0.0
CCc1ccccc1N(CC(=O)N1CCN(c2ccccc2)CC1)S(C)(=O)=O	0.0%	1.1	i	0.0	1.04	0.0
CC(C)Cn1cc(C(=O)NCC2CCCO2)c2c3ccccc3n(C)c2c1=O (stereo not drawn)	9.0%	2.51*	i	13.0	1.01	11.0
CC(=O)c1ccc(S(=O)(=O)N(Cc2cc3cc4c(cc3[nH]c2=O)OCCO4)CC2CCCO2)cc1 (stereo not drawn)	3.0%	1.22	i	5.0	1.03	.
O=c1[nH]c2cc3c(cc2cc1CN(Cc1cccs1)Cc1nnnn1Cc1ccco1)OCCO3	11.0%	2.43*	i	6.0	1	5.0
O=C(Nc1ccc(N2CCCCC2)cc1)c1cccnc1	17.0%	1.05	+	8.0	1.06	2.0
Cc1ccc2nc(NC3=NCN(C4CCCCC4)CN3)nc(C)c2c1	5.0%	1.11	i	4.0	0.99	10.0
O=C(CN1CCN(C2CCCCC2)CC1)NCCC1=CCCCC1	22.0%	1.11	i	4.0	1.04	61.0*
SMILES	NADH coupling	Fluor 339 460	Spn DPM-DC inh	Spn PMK inh	A340 absorber	Spn MK inh
CN(CC1CCCO1)S(=O)(=O)c1ccc(C(=O)Nc2nc(-c3ccccn3)cs2)cc1 (stereo not drawn)	5.0%	1.13	i	5.0	1.09	0.0
CC(=O)c1sc(NC(=O)c2ccc(Cn3cc(Br)cn3)o2)nc1C	3.0%	1.13	i	6.0	1.14	4.0
COC(=O)C1=C(C)NC2=C(C(=O)CCC2)C1c1coc2ccccc2c1=O (stereo not drawn)	8.0%	1.48	i	14.0	1.06	11.0
Oc1ccccc1Cn1c(-c2ccccc2O)nc2ccccc21	9.0%	3.81*	.	11.0	1.09	6.0
O=C(NCc1ccc2c(c1)OCO2)c1cc(S(=O)(=O)N2CCCCC2)ccc1F	4.0%	1.04	i	12.0	1.02	0.0
CCOc1ccc(C(=O)CN2CCN(S(=O)(=O)c3ccc(Cl)cc3)CC2)cc1	7.0%	1.11	i	13.0	1	9.0
COc1ccc(C(=O)N2CCC(C(=O)Nc3ccc(OC)c(OC)c3)CC2)cc1	3.0%	1.11	i	5.0	1.01	4.0
O=C(Nc1nc(NC(=O)c2ccco2)n(-c2ccccc2)n1)c1ccccc1	1.0%	2.38*	.	1.0	1.06	0.0
O=C(CCNS(=O)(=O)c1cccc2nsnc12)NCc1cccs1	1.0%	1.05	i	0.0	1.01	7.0
COC(=O)N/C(C)=C1/NC(=O)c2ccccc2C(c2ccccc2)N1 (stereo not drawn)	3.0%	1.1	i	0.0	1.03	10.0
O=C(OCC(F)(F)C(F)F)c1ccccc1C(=O)Oc1ccc(F)cc1F	6.0%	1.07	i	14.0	1.04	5.0
CCOc1ccc(N(CC(=O)NC2CCCC(C)C2C)S(=O)(=O)c2c(C)noc2C)cc1 (stereo not drawn)	6.0%	1.02	+	9.0	0.99	8.0
COc1ccc(OC)c(C2CC(=O)c3c([nH]c(C(=O)OC(C)C)c3C)C2)c1 (stereo not drawn)	3.0%	1.12	i	4.0	1.05	5.0
CCC(C)(NC(=O)CNC(C)=O)C(=O)NC1CCCCC1 (stereo not drawn)	2.0%	1.02	i	0.0	1	3.0
N#Cc1ccc(Oc2cccc(C(=O)O)c2)cc1C#N	7.0%	1.11	i	11.0	1.02	9.0
CCCS(=O)(=O)N1CCC(C(=O)NCc2ccccc2Cl)CC1	2.0%	1.14	i	6.0	0.99	0.0
CC(C)Cn1c(N)c(S(=O)(=O)c2cccs2)c2nc3ccccc3nc21	9.0%	3.86*	.	12.0	1.08	6.0
CCOc1nc(-c2ccc(OC)cc2)ccc1-c1noc(C)n1	7.0%	3.84*	.	8.0	1.2	6.0
O=C(CN1CCN(C2CCCCC2)CC1)c1ccc2cc[nH]c2c1	1.0%	2.1*	.	1.0	1.15	0.0
CCOC(=O)C1CCCN(C(=O)c2ccccc2Oc2ccccc2)C1 (stereo not drawn)	2.0%	1.04	i	1.0	1.05	3.0
CCCc1cc(-c2ccc(O)c(OCC)c2)c(C#N)c(N)n1	4.0%	1.66	i	0.0	1.07	9.0
O=C(COc1ccc2c(c1)C(=O)CC1(CCCCC1)O2)NCc1ccccn1	5.0%	5.08*	.	10.0	1.01	0.0
Cc1ccc2[nH]c(=O)c(-c3noc(C(C)C)n3)cc2c1	2.0%	2.21*	.	0.0	1.08	4.0
COC(=O)c1ccccc1NC(=O)C12CCC(C)(C(=O)O1)C2(C)C (stereo not drawn)	1.0%	1.02	i	0.0	1	0.0
CCCn1c(CN2CCCCC2CC)nc2c1c(=O)n(C)c(=O)n2C (stereo not drawn)	3.0%	1.04	i	8.0	1.02	0.0
CCOc1ccc(CC(=O)N2CCN(c3ccc(N4CCOCC4)nn3)CC2)cc1OCC	4.0%	2.13*	.	6.0	1.04	2.0
